Our source for the growth values is PubChem BioAssay (NCI).

This is part of a sample that, as a whole, favours compounds with a hit. Of some 83,000 tested, about 20% had one in any assay.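 Testing used 96-well plates and a 48-hour single-concentration exposure. Example: -40 means 40% of the starting cells died.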 A number with no mark means an inactive call. Active and inactive are the calls of the source. The calls were made as follows: active = growth percent below 10; inactive = the rest.

Test systems include NCI-H23 lung; NCI-H226 lung; NCI-H322M lung; HOP-62 NSCLC; NCI-H460 lung; HOP-92 NSCLC; NCI-H522 lung; A549/ATCC NSCLC; 786-0 renal; COLO 205 colon.
Common to all, as to assay: NCI-60 one-dose screen, 48 h (100 = growth as untreated, 0 = no growth, -100 = all killed)
Holding throughout (conditions): 10 µM unless noted

`C=CC1=C[C@@H]2[C@@H]3O[C@]4(CC[C@H](O4)[C@@H](C)C[C@@H](O)C3=O)C[C@H](O)C3=NCC[C@@]32CC1`: the growth was -34.6% (active) in the test on NCI-H23 lung; -29.2% (active) with NCI-H226 lung; -23.4% (active) with NCI-H322M lung; -20.3% (active) with HOP-62 NSCLC; -28.9% (active) with NCI-H460 lung; -22.3% (active) in the test with HOP-92 NSCLC. For the same compound, the growth in the test on NCI-H522 lung is -33.5% (active); with A549/ATCC NSCLC, -3.33% (active); in the test with 786-0 renal, -28.3% (active); with COLO 205 colon it was -25.6% (active).

As for `COC1OC(CO)C(O)C(O)[CH]1[Hg][O]C(C)=O` (stereo not given), the growth with NCI-H23 lung was 94.2%; in the test with NCI-H226 lung, 100%; in the test with NCI-H322M lung, 91.7%; in the test with HOP-62 NSCLC, 102%; with NCI-H460 lung it was 94.9%; in the test with HOP-92 NSCLC it was 123%. In addition, the growth is -42.7% (active) with NCI-H522 lung, 94.9% with A549/ATCC NSCLC, 106% in the test on 786-0 renal and 98% with COLO 205 colon.

For the compound `ClCCN(CCCl)c1ccc(/C=N\N=C\c2ccc(N(CCCl)CCCl)cc2)cc1`, the growth in the test on NCI-H23 lung was 62%; with NCI-H226 lung, 28.9%; with NCI-H322M lung, 74.2%; in the test on HOP-62 NSCLC, 39.1%; in the test with NCI-H460 lung it was 14.7%; in the test on HOP-92 NSCLC it was 76.7%. The growth was 11.1% in the test on NCI-H522 lung, 13.6% in the test with A549/ATCC NSCLC, 31.7% in the test with 786-0 renal and 37.4% with COLO 205 colon.

Turning to `COC(=O)[C@H](Cc1ccccc1)NC(=O)c1csc([C@@H](C[C@H](C(C)C)N(C)C(=O)[C@@H](NC(=O)[C@H]2CCCCN2C)C2CC2)OC(C)=O)n1`, the growth in the test with NCI-H23 lung is 23.9%; with NCI-H226 lung, 27.7%; with NCI-H322M lung it was 46.1%; in the test on HOP-62 NSCLC, -2.57% (active); with NCI-H460 lung, 1.93% (active); with HOP-92 NSCLC it was -3.94% (active). The growth in the test with NCI-H522 lung was -28.7% (active); in the test with A549/ATCC NSCLC, 14.2%; with 786-0 renal it was 11.7%; in the test with COLO 205 colon, -66.6% (active).

With `COc1cccc2c1c(C(=O)c1ccco1)cn2Cc1ccc(F)cc1`, the growth with NCI-H23 lung is 111%; in the test on NCI-H226 lung it was 96.3%; in the test with NCI-H322M lung, 115%; in the test on HOP-62 NSCLC, 125%; with NCI-H460 lung, 113%; in the test with HOP-92 NSCLC, 63.4%. Moreover, the growth with NCI-H522 lung was 76.2%; with A549/ATCC NSCLC, 112%; in the test on 786-0 renal, 110%; in the test on COLO 205 colon, 123%.

On to `O=C([O][Hg][CH2]C1COCC([CH2][Hg][O]C(=O)c2ccccc2)O1)c1ccccc1` (stereo not given), for which the growth was 90.2% with NCI-H23 lung; 106% with NCI-H226 lung; 110% in the test on NCI-H322M lung; 127% with HOP-62 NSCLC; 106% in the test with NCI-H460 lung; 77% in the test with HOP-92 NSCLC. In addition, the growth in the test on NCI-H522 lung is -53.3% (active); in the test with A549/ATCC NSCLC, 105%; with 786-0 renal, 104%; in the test with COLO 205 colon, -23.1% (active).

Take `COC(=O)[C@]12CCC(C)(C)C[C@H]1[C@H]1C(=O)C[C@@H]3[C@@]4(C)C[C@@]5(CC(C)(C)[C@@H]4CC[C@@]3(C)[C@]1(C)CC2)OO[C@@](C)(C(F)(F)F)O5`: the growth is 89% with NCI-H23 lung; 86.5% with NCI-H226 lung; 109% in the test on NCI-H322M lung; 100% in the test with HOP-62 NSCLC; 101% with NCI-H460 lung; 98.8% in the test on HOP-92 NSCLC. Besides, the growth in the test with NCI-H522 lung was 76.7%; with A549/ATCC NSCLC, 98%; in the test on 786-0 renal, 97.8%; in the test with COLO 205 colon it was 134%.

With `CC(C)COC(C[N+](=O)[O-])C(Cl)(Cl)Cl` (stereo not given), the growth in the test on NCI-H23 lung is 105%; in the test on NCI-H226 lung, 107%; with NCI-H322M lung, 106%; in the test with HOP-62 NSCLC it was 111%; in the test with NCI-H460 lung, 108%; in the test on HOP-92 NSCLC, 102%. Further, the growth in the test with NCI-H522 lung was 98.6%; in the test on A549/ATCC NSCLC, 98.1%; in the test with 786-0 renal, 112%; in the test on COLO 205 colon it was 102%.

For the compound `CN1CCC(O)(c2ccc(F)cc2)C(C(=O)c2ccc(F)cc2)C1` (stereo not given), the growth with NCI-H23 lung is 99.3%; with NCI-H226 lung, 108%; in the test on NCI-H322M lung, 98.7%; with HOP-62 NSCLC, 97.2%; in the test on NCI-H460 lung, 109%; in the test on HOP-92 NSCLC it was 96.4%. Further, the growth was 78.9% in the test on NCI-H522 lung, 101% with A549/ATCC NSCLC, 102% in the test with 786-0 renal and 115% in the test on COLO 205 colon.

Turning to `COc1ccc(/C=C\c2cc(OC)c(OC)c(OC)c2)cc1NS(=O)(=O)c1ccc(Cl)cc1`, the growth in the test on NCI-H23 lung is 75.3%; in the test with NCI-H226 lung, 70.9%; in the test with NCI-H322M lung it was 73.1%; with HOP-62 NSCLC, 83.9%; with NCI-H460 lung, 84.1%; in the test with HOP-92 NSCLC, 37%. Besides, the growth in the test on NCI-H522 lung was 25.9%; in the test on A549/ATCC NSCLC, 58.9%; with 786-0 renal, 78%; with COLO 205 colon, 73.6%.

Turning to `NC(=O)C(Br)c1ccccc1` (stereo not given), the growth in the test on NCI-H23 lung was 89.9%; with NCI-H226 lung, 88.7%; with NCI-H322M lung, 99.6%; with HOP-62 NSCLC, 103%; in the test on NCI-H460 lung, 108%; with HOP-92 NSCLC it was 99.6%. Also, the growth with NCI-H522 lung is 53.5%; in the test with A549/ATCC NSCLC, 91.8%; in the test on 786-0 renal, 107%; in the test with COLO 205 colon, 103%.

As for `CC[CH2][Sn]([Cl])([Cl])[CH2]CC`, the growth is 76.9% with NCI-H23 lung; 86.4% with NCI-H226 lung; 131% in the test on NCI-H322M lung; 82.4% with HOP-62 NSCLC; 107% with NCI-H460 lung; 110% with HOP-92 NSCLC. Further, the growth in the test with NCI-H522 lung is -87.2% (active); with A549/ATCC NSCLC it was 99.3%; in the test on 786-0 renal, 73.8%; in the test on COLO 205 colon it was 44.2%.

`C/C(=C\c1ccn(-c2ccc(N)c(F)c2)n1)[C@@H]1C[C@@H]2O[C@]2(C)CCC[C@H](C)[C@H](O)[C@@H](C)C(=O)C(C)(C)[C@@H](O)CC(=O)O1`: the growth in the test with NCI-H23 lung is 30.4%; in the test with NCI-H226 lung, 50.9%; in the test with NCI-H322M lung, 25.7%; in the test on HOP-62 NSCLC it was 38.1%; in the test with NCI-H460 lung, 15.9%; in the test with HOP-92 NSCLC, 53.2%. Further, the growth in the test with NCI-H522 lung is 18.7%; with A549/ATCC NSCLC it was 26.5%; with 786-0 renal, 25.3%; in the test on COLO 205 colon, -8.2% (active).

As for `CC(=O)O[C@H](C[C@H](C(C)C)N(C)C(=O)[C@@H](NC(=O)[C@H]1CCCCN1C)C(C)C)c1nc(C(=O)N[C@@H](Cc2ccccc2)C[C@H](C)C(=O)O)c(CCOCc2ccccc2)s1`, the growth is 24.3% with NCI-H23 lung; -56.8% (active) with NCI-H226 lung; 33.5% with NCI-H322M lung; 29.6% in the test with HOP-62 NSCLC; 5.98% (active) with NCI-H460 lung; 5.5% (active) in the test on HOP-92 NSCLC. Moreover, the growth with NCI-H522 lung was -47.4% (active); in the test with A549/ATCC NSCLC it was 13%; in the test with 786-0 renal it was 7.14% (active); in the test on COLO 205 colon, -42% (active).

For `COC(=O)[C@@H](C)C[C@H](Cc1ccccc1)NC(=O)c1csc([C@@H](C[C@H](C(C)C)N(C)C(=O)[C@@H](NC(=O)[C@H]2CCCCN2C)C(C(F)(F)F)C(F)(F)F)OC(C)=O)n1`, the growth is 44.8% in the test on NCI-H23 lung; 56.7% in the test with NCI-H226 lung; 37% in the test on NCI-H322M lung; 15.1% in the test on HOP-62 NSCLC; 5.59% (active) with NCI-H460 lung; 12.4% in the test with HOP-92 NSCLC. For the same compound, the growth is -8.2% (active) with NCI-H522 lung, 12.8% with A549/ATCC NSCLC, -5.39% (active) with 786-0 renal and -50.6% (active) in the test on COLO 205 colon.

As to `CN1CCCCC1C(C)(O)c1ccccc1` (stereo not given), the growth was 106% in the test on NCI-H23 lung; 99.7% in the test with NCI-H226 lung; 101% in the test with NCI-H322M lung; 92.9% in the test with HOP-62 NSCLC; 107% in the test on NCI-H460 lung; 98.6% in the test on HOP-92 NSCLC. Moreover, the growth is 89.9% in the test with NCI-H522 lung, 92% in the test with A549/ATCC NSCLC, 95.1% in the test on 786-0 renal and 114% with COLO 205 colon.

With `O=C(Nc1ccc(Br)cc1)c1cc(Br)cc(Br)c1O`, the growth in the test on NCI-H23 lung was -14.1% (active); in the test on NCI-H226 lung it was 10.6%; in the test with NCI-H322M lung, 13.7%; in the test on HOP-62 NSCLC it was -4.33% (active); with NCI-H460 lung, -25.3% (active); in the test on HOP-92 NSCLC, -30.7% (active). The growth in the test on NCI-H522 lung is -3.18% (active); in the test on A549/ATCC NSCLC, 6.64% (active); with 786-0 renal, -12.3% (active); in the test with COLO 205 colon, 102%.

As for `O=[N+]([O-])CC(O)C(Cl)(Cl)Cl` (stereo not given), the growth in the test on NCI-H23 lung is 98.6%; with NCI-H226 lung it was 103%; in the test on NCI-H322M lung, 103%; in the test with HOP-62 NSCLC, 99.8%; in the test on NCI-H460 lung, 101%; with HOP-92 NSCLC it was 93.2%. The growth in the test with NCI-H522 lung is 99.1%; with A549/ATCC NSCLC, 106%; with 786-0 renal, 103%; with COLO 205 colon, 98.2%.

On to `Cc1cccc(N2CCN(C(C)C#N)CC2)c1` (stereo not given), for which the growth in the test with NCI-H23 lung was 97.6%; with NCI-H226 lung it was 96.6%; in the test on NCI-H322M lung, 93.8%; in the test on HOP-62 NSCLC, 107%; in the test on NCI-H460 lung it was 109%; in the test on HOP-92 NSCLC, 91.4%. The growth in the test on NCI-H522 lung is 88.9%; in the test with A549/ATCC NSCLC it was 107%; in the test on 786-0 renal it was 90.3%; with COLO 205 colon, 105%.

For the compound `COP(=S)(N1CC1)N1CC1`, the growth with NCI-H23 lung was 101%; in the test on NCI-H226 lung, 98.6%; in the test with NCI-H322M lung, 100%; in the test with HOP-62 NSCLC it was 94.1%; in the test on NCI-H460 lung, 107%; with HOP-92 NSCLC, 98.6%. The growth with NCI-H522 lung is 103%; in the test on A549/ATCC NSCLC it was 133%; with 786-0 renal, 105%; in the test with COLO 205 colon, 106%.
